Results as given in PubChem BioAssay.
Active and inactive are the calls of the source.

Test system: not listed separately
Assay: CREB reporter modulators under forskolin, primary screen, cell-based, PC12, CRE-LacZ reporter, forskolin-stimulated (AID 1146);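 note: PC12 cells with 6xCRE LacZ reporter stimulated by forskolin 10 µM; beta-galactosidase reporter signal reflecting CREB driven transcription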
Details: luminescence, 4.5 h, higher = more signal, called active from +8 up or from −8 down

Row | SMILES | z-score
1 | O=C1OC[C@@H](c2ccccc2)N2CC(/C=C/c3ccccc3)=CC12 (stereo partly drawn) | -1.57 (inactive)
2 | CC(C)CNC(=O)[C@@]1(c2ccc([N+](=O)[O-])cc2)CC(=O)N(C2CCCCC2)[C@@H]1c1ccc(CO)cc1I | 1.65 (inactive)
3 | COCCOC(=O)N1C(=O)[C@@]2(c3cc(C#Cc4ccc(OC)cc4)ccc31)[C@H](C(=O)N1CCCCCCC1)[C@H]1C(=O)O[C@H](c3ccccc3)[C@H](c3ccccc3)N1[C@@H]2c1ccc(O)cc1 | -0.841 (inactive)
4 | COCCCNC(=O)[C@]1(Cc2ccccc2CN=[N+]=[N-])N=C(c2ccc(OCCCO)cc2)O[C@@H]1c1ccccc1 | -0.577 (inactive)
5 | C=CCC(OC(C)=O)[C@@H]1[C@@H](N(Cc2cc3ccccc3o2)C(=O)Cc2ccc(F)cc2)c2cc(OCCCO)ccc2N1C(=O)c1ccc2ccccc2n1 (stereo partly drawn) | 0.0063 (inactive)
6 | CCN(CC)c1ccc(N2CC=CC34O[C@@H]5/C=C\CCC(C)OC(=O)C5[C@H]3C(=O)N(CCO)[C@@H]4C2=O)cc1 (stereo partly drawn) | -0.295 (inactive)
7 | CCOC(=O)C[C@H]1[C@H](OC(=O)Cc2ccc3c(c2)OCO3)[C@@H](NC(=O)Cc2ccc(OC)cc2)c2cc(OCCCO)ccc2N1C(=O)c1ccccc1 | -0.377 (inactive)

Biological target: Streptavidin (Streptomyces avidinii) (UniProt P22629)
Sequence (P22629 whole entry, looked up): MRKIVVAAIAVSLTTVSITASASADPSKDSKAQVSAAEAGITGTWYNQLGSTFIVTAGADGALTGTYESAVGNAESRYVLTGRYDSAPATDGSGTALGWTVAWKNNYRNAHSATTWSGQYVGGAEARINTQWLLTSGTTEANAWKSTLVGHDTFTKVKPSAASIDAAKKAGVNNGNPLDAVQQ
Assay: streptavidin binders on small-molecule microarray, primary screen, artefact control for SMM compound annotation, biophysical, 635/667 nm fluorescence (AID 1147);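 note: signal reflects streptavidin binding to arrayed compounds as a control protein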
Details: streptavidin binding, higher = more signal

Row | SMILES | composite z-score
8 | O=C1O[C@@H](c2ccccc2)[C@@H](c2ccccc2)N2[C@@H](c3ccccc3OCCO)[C@]3(C(=O)Nc4ccccc43)[C@@H](C(=O)NC[C@H](O)c3ccccc3)[C@H]12 | -0.625
9 | COCCOC(=O)N1C(=O)[C@@]2(c3cc(C#CC4=CCCCC4)ccc31)[C@H](c1ccccc1OCCO)N1[C@H](c3ccccc3)[C@H](c3ccccc3)OC(=O)[C@H]1[C@@H]2C(=O)N1CCc2cc(OC)c(OC)cc2C1 | -0.0953
10 | Cc1ccc(S[C@]2(C(=O)NC3CC3)CC(=O)N(Cc3ccccc3Cl)[C@@H]2c2ccc(CO)cc2I)cc1 | 0.163
11 | CC(C)CN1C(=O)[C@@]2(Cc3ccccc31)c1ccccc1C(=O)N(Cc1ccccc1C(F)(F)F)[C@H]2c1ccc(CO)cc1 | -0.0961
12 | CCCN1C(=O)[C@]2(Cc3ccccc3)N=C(c3ccc(OCCCO)cc3)O[C@@H]2c2ccccc21 | 0.501
13 | C[C@]1(C(=O)NC2CC2)c2ccccc2C(=O)N(Cc2ccc(OC(F)(F)F)cc2)[C@H]1c1ccc(CO)cc1 | -0.825
14 | NC(=O)NCC#Cc1ccc2c(c1)[C@]1(C(=O)N2)[C@H](C(=O)O)[C@H]2C(=O)O[C@H](c3ccccc3)[C@H](c3ccccc3)N2[C@@H]1c1ccccc1OCCO | 1.1
15 | Cc1ccc(S[C@]2(C(=O)NCCN3CCOCC3)CC(=O)N(Cc3ccccc3C(F)(F)F)[C@@H]2c2ccc(CO)cc2I)cc1 | -1.49
16 | Cc1ccc(S[C@]2(C(=O)NCc3ccccc3)CC(=O)N(C(C)C)[C@@H]2c2ccc(CO)cc2I)cc1 | -0.505
17 | NC(=O)NCC#Cc1ccc2c(c1)[C@]1(C(=O)N2)[C@H](C(=O)Nc2nc3ccccc3s2)[C@H]2C(=O)O[C@H](c3ccccc3)[C@H](c3ccccc3)N2[C@@H]1c1ccc(O)cc1 | 2.27
18 | O=C1NC(=O)C2C1C=CC(C(O)c1ccc(Br)cc1)N2Nc1ccccn1 (stereo not drawn) | 0.363
19 | [N-]=[N+]=Nc1ccccc1[C@H]1OC(c2ccc(OCCCO)cc2)=N[C@@]1(CCS(=O)(=O)c1ccccc1)C(=O)N1CCCCC1 | 1.89
20 | CC(C)C(CO)N1C(=O)[C@]2(C)C3C(=O)OCCC/C=C\[C@H]3OC23C=CCN(c2ccc(Cl)cc2)C(=O)[C@@H]13 (stereo partly drawn) | -0.476
21 | C=C[C@@H](C)[C@H](OC(=O)Nc1ccc(SC)cc1)c1ccc(OCCO)cc1 | -0.936
22 | [N-]=[N+]=NCc1ccccc1C[C@@]1(C(=O)NCCN2CCOCC2)N=C(c2ccc(OCCCO)cc2)O[C@@H]1c1ccccc1N=[N+]=[N-] | 0.408
23 | CC(=O)N1Cc2ccccc2C[C@]2(N=C(c3ccc(OCCCO)cc3)O[C@@H]2c2ccccc2)C1=O | 0.253
24 | O=C1c2ccccc2[C@](Cc2ccccc2I)(C(=O)NCCN2CCOCC2)[C@H](c2ccc(CO)cc2)N1Cc1ccccc1 | 1.17
25 | Cc1ccc(S[C@]2(C(=O)NC(C)C)CC(=O)N(Cc3ccccc3C(F)(F)F)[C@@H]2c2ccc(CO)cc2I)cc1 | -0.281

Row | SMILES | composite z-score
26 | CCOC(=O)[C@H]1C/C=C/C[C@H](C(=O)OCC)C(=O)O[C@H]2[C@@H](OC)O[C@H](CO)[C@@H](OC(=O)Nc3ccc(OC)cc3)[C@@H]2OC1=O | 0.355
27 | C[C@]1(C(=O)NCCN2CCOCC2)c2ccccc2C(=O)N(Cc2ccc(OC(F)(F)F)cc2)[C@H]1c1ccc(CO)cc1 | -0.152
28 | C=CC[C@]1(C(=O)N(C)C)N=C(c2ccc(OCCCO)cc2)O[C@H]1c1ccccc1N=[N+]=[N-] | 1.61
29 | COc1ccc([Si](C)(C)[C@H]2[C@H](CCO)O[C@@]3(C(=O)N(Cc4cccc(N5CCCCC5=O)c4)c4ccccc43)[C@@H]2C)cc1 | 0.569
30 | C=CC[C@H](OC(=O)Nc1ccc(OC)cc1)c1ccc(O)c2ccccc12 | 0.855
31 | CC(C)N1CC=CC23O[C@@H]4C=CCOC(=O)[C@@H]4[C@H]2C(=O)N(C(C)CO)[C@@H]3C1=O (stereo partly drawn) | -0.23
32 | COCCOC(=O)N1C(=O)[C@@]2(c3cc(C#CCNC(N)=O)ccc31)[C@H](C(=O)N1CCCCCCC1)[C@H]1C(=O)O[C@H](c3ccccc3)[C@H](c3ccccc3)N1[C@@H]2c1ccc(O)cc1 | 0.399
33 | COc1ccc(C(O)C2C=CC3C(=O)N(c4ccccc4)C(=O)C3N2Nc2ccccc2)cc1OCc1ccccc1 (stereo not drawn) | 0.887
34 | C=CC[C@@H](OC(=O)Nc1ccc(OC)cc1)c1ccc(OCCO)cc1 | -1.21
35 | O=C1O[C@@H](c2ccccc2)[C@@H](c2ccccc2)N2[C@@H](c3ccc(O)cc3)[C@]3(C(=O)Nc4ccccc43)[C@@H](C(=O)Nc3nc4ccccc4s3)[C@H]12 | 0.243
36 | COCCCNC(=O)[C@]1(Cc2ccccc2N=[N+]=[N-])N=C(c2ccc(OCCCO)cc2)O[C@@H]1c1ccccc1N=[N+]=[N-] | 1.25
37 | O=C1OC[C@@H](c2ccccc2)N2CC(/C=C/c3ccccc3)=CC12 (stereo partly drawn) | -0.274
38 | CC(C)CNC(=O)[C@@]1(c2ccc([N+](=O)[O-])cc2)CC(=O)N(C2CCCCC2)[C@@H]1c1ccc(CO)cc1I | -0.018
39 | COCCOC(=O)N1C(=O)[C@@]2(c3cc(C#Cc4ccc(OC)cc4)ccc31)[C@H](C(=O)N1CCCCCCC1)[C@H]1C(=O)O[C@H](c3ccccc3)[C@H](c3ccccc3)N1[C@@H]2c1ccc(O)cc1 | 0.123
40 | COCCCNC(=O)[C@]1(Cc2ccccc2CN=[N+]=[N-])N=C(c2ccc(OCCCO)cc2)O[C@@H]1c1ccccc1 | 0.723
41 | C=CCC(OC(C)=O)[C@@H]1[C@@H](N(Cc2cc3ccccc3o2)C(=O)Cc2ccc(F)cc2)c2cc(OCCCO)ccc2N1C(=O)c1ccc2ccccc2n1 (stereo partly drawn) | 0.0443
42 | CCN(CC)c1ccc(N2CC=CC34O[C@@H]5/C=C\CCC(C)OC(=O)C5[C@H]3C(=O)N(CCO)[C@@H]4C2=O)cc1 (stereo partly drawn) | -0.21
43 | CCOC(=O)C[C@H]1[C@H](OC(=O)Cc2ccc3c(c2)OCO3)[C@@H](NC(=O)Cc2ccc(OC)cc2)c2cc(OCCCO)ccc2N1C(=O)c1ccccc1 | 0.421
